Laboratory results from the supplement of paper PMC6555819.

How the values were obtained:
Test in all cases: PBM binding z-score (relative to random genomic background probes); higher = stronger binding; sequences stand for … in GC…GCGATTGACAGCGTAGAATGAAGG
[1] = system: FXR:RXRa (NR concentration 270 nM, RXRa partner concentration 90 nM)
Outline: (§1)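 Custom Agilent 4×180K protein-binding microarrays carried double-stranded probes, each with a 34-nt variable region. These regions held direct-repeat seeds, single-nucleotide variants, half-site ablations and random human genomic background sequences. Ligand-free nuclear receptor dimers were incubated on the arrays for 1 h, antibodies against each partner (one per run) detected binding, and scanned fluorescence was regression-normalized. Binding z-scores take the random background probes as reference.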

[2] = system: LXRa:RXRa (NR concentration 270 nM, RXRa partner concentration 90 nM)
Outline: as §1

[3] = system: LXRa homodimer (NR concentration 270 nM)
Outline: as §1

[4] = system: LXRb:RXRa (NR concentration 270 nM, RXRa partner concentration 90 nM)
Outline: as §1

[5] = system: LXRb homodimer (NR concentration 270 nM)
Outline: as §1

[6] = system: PPARa:RXRa (NR concentration 270 nM, RXRa partner concentration 90 nM)
Outline: as §1

[7] = system: PPARg:RXRa (NR concentration 180 nM, RXRa partner concentration 90 nM)
Outline: as §1

[8] = system: PPARg:RXRa 270nM:90nM, anti-RXR (NR concentration 270 nM, RXRa partner concentration 90 nM)
Outline: as §1

[9] = system: PPARg:RXRa 30nM:10nM, anti-RXR (NR concentration 30 nM, RXRa partner concentration 10 nM)
Outline: as §1

[10] = system: PPARg:RXRa 90nM:30nM, anti-RXR (NR concentration 90 nM, RXRa partner concentration 30 nM)
Outline: as §1

[11] = system: PPARg:RXRa DBDmut IVT, anti-RXR (DBD mutation: RXRa K156A/R161A, NR concentration 270 nM, RXRa partner concentration 90 nM)
Outline: as §1

[12] = system: PPARg:RXRa IVT, anti-PPARg (NR concentration 270 nM, RXRa partner concentration 90 nM)
Outline: as §1

[13] = system: PPARg DBDmut:RXRa IVT, anti-PPARg (DBD mutation: PPARg1 K132A/R137A, NR concentration 270 nM, RXRa partner concentration 90 nM)
Outline: as §1

[14] = system: PPARg DBDmut IVT, anti-PPARg (DBD mutation: PPARg1 K132A/R137A, NR concentration 270 nM)
Outline: as §1

[15] = system: PPARg homodimer (NR concentration 180 nM)
Outline: as §1

[16] = system: PXR:RXRa (NR concentration 270 nM, RXRa partner concentration 90 nM)
Outline: as §1

[17] = system: PXR homodimer (NR concentration 270 nM)
Outline: as §1

[18] = system: RARa:RXR (NR concentration 270 nM, RXRa partner concentration 90 nM)
Outline: as §1

[19] = system: RARa homodimer (NR concentration 270 nM)
Outline: as §1

[20] = system: RARb:RXRa (NR concentration 270 nM, RXRa partner concentration 90 nM)
Outline: as §1

Row | Sequence | PBM binding z-score [1] | PBM binding z-score [2] | PBM binding z-score [3] | PBM binding z-score [4] | PBM binding z-score [5] | PBM binding z-score [6] | PBM binding z-score [7] | PBM binding z-score [8] | PBM binding z-score [9] | PBM binding z-score [10] | PBM binding z-score [11] | PBM binding z-score [12] | PBM binding z-score [13] | PBM binding z-score [14] | PBM binding z-score [15] | PBM binding z-score [16] | PBM binding z-score [17] | PBM binding z-score [18] | PBM binding z-score [19] | PBM binding z-score [20]
1 | GCAGATAGGTGAAACGCAGGTAACTCAGGGTGGC | -0.146 | 0.0468 | -0.529 | -0.0922 | -1.28 | 1.27 | 0.838 | 0.277 | -0.496 | 0.174 | 3.27 | 1.58 | 0.0261 | -0.672 | -0.419 | -0.335 | -0.798 | 0.347 | -0.582 | 0.748
2 | GCTGCTTGGTCAACTGATGGTCAGCTAAAGCTCG | -0.663 | -0.552 | -0.675 | -0.752 | -0.593 | -0.414 | -0.68 | -0.367 | -1.15 | -0.725 | 0.408 | 0.0173 | -0.74 | -1.06 | -0.674 | -0.491 | -0.859 | -0.138 | -0.784 | 1.24
3 | CGAACTAGGTCAGAAAAGGACAGTGAAGGATGAT | 1.84 | 0.723 | -0.125 | 0.338 | -0.514 | 2.87 | 4.64 | 4.06 | 1.43 | 3 | 6.88 | 7.14 | 2.3 | 1.47 | 1.15 | 1.17 | -0.473 | 1.08 | 0.026 | 3.16
4 | GCTTGTAGACCAAGGTTAAGAAAGACTAAGCTAA | -0.248 | 0.608 | -0.357 | 0.335 | -0.903 | 1.16 | 0.792 | 1.61 | 0.387 | 1.17 | 1.25 | 0.819 | 0.464 | 0.161 | -0.164 | 0.252 | -0.358 | 0.313 | 0.313 | 0.654
5 | TCGAGTAGGTTAGGTGCATTCAGAATGGCGTCGA | -0.264 | -0.0402 | -0.55 | 0.172 | -1.05 | 0.236 | -0.209 | 0.709 | 0.736 | 0.505 | 1.94 | 1.03 | -0.609 | -0.486 | -0.132 | 0.0438 | 0.333 | -0.0756 | -0.18 | 0.175
6 | TCCTGTAGATCAAGCAGGTTAAGAAAGCCTGAGT | 0.115 | 0.256 | -0.387 | 0.136 | -1.12 | 0.563 | -0.537 | 1.19 | 2.38 | 1.42 | 1.36 | -0.00456 | 0.0504 | -0.299 | -0.486 | 0.372 | 0.0191 | 0.301 | -0.136 | 0.0343
7 | ATCGAAAGGTCGACTAGGTGAGTATACACCGTTT | 4.12 | 3.17 | 0.302 | 2.94 | 0.797 | 4.24 | 2.56 | 3.24 | 1.06 | 2.34 | 0.845 | 2.25 | 0.674 | 1.34 | 0.62 | 2.73 | 0.165 | 3.24 | 0.35 | 3.72
